PubChem BioAssay AID720597 (Broad Institute, 2013)
Measured potencies and affinities stand elsewhere. Activity calls are given as the source filed them.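 How the source made its calls: active means fitted half-maximal dose no more than twice the top valid tested dose, for compounds that lower signal; inconclusive means fit invalid, or curve flat with activity between -70 and -30; inactive means potency past limit, curve flat within ±30, or signal increasing.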

biological target: NAD-dependent protein deacylase sirtuin-5, mitochondrial (Homo sapiens) (UniProt Q9NXA8); assay: blockers of sirtuin-5 peptide desuccinylation – biochemical, fluorescence imaging, cherry-pick, set 6, dose response (AID 720597); conditions: Purified SirT5, succinyl-peptide-AMC/trypsin fluorescence; series mostly up to 15 µM;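 further: lower AMC signal can also come from blocking the trypsin step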
Sequence (Q9NXA8 whole entry, looked up): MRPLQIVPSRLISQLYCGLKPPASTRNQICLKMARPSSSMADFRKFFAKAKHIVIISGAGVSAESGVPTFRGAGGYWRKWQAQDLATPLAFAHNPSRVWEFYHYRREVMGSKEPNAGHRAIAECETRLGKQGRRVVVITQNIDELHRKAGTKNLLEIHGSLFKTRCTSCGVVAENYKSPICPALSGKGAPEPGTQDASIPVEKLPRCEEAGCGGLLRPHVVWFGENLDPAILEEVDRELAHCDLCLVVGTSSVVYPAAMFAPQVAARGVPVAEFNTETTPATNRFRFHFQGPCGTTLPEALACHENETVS

outcome, inactive:
C[C@H]1CN([C@@H](C)CO)C(=O)c2cc(NC(=O)Cc3ccccc3)ccc2O[C@H]1CN(C)Cc1ccc(Oc2ccccc2)cc1
O=C(NCC[C@@H]1CC[C@@H](NS(=O)(=O)c2cccc(F)c2)[C@H](CO)O1)C1CCOCC1
Cc1ccc(-c2cnc3c(c2)C(=O)N([C@@H](C)CO)C[C@H](C)[C@@H](CN(C)C(=O)c2cccnc2)O3)cc1
C[C@@H]1CCCCO[C@@H](CN(C)Cc2ccc(Cl)c(Cl)c2)[C@@H](C)CN([C@H](C)CO)C(=O)c2cc(NC(=O)CCCCCC(=O)Nc3ccccc3N)ccc2O1
C[C@H](CO)N1C[C@H](C)[C@H](CN(C)C(=O)NC2CCCCC2)Oc2ccc(NC(=O)Nc3ccccc3)cc2C1=O
C[C@H](CO)N1C[C@H](C)[C@H](CN(C)S(=O)(=O)c2ccc(F)cc2)Oc2cc(C3=CCCCC3)ccc2S1(=O)=O
O=C(Nc1cc(F)ccc1F)N1C[C@@H]2[C@H](c3ccccc31)[C@H](CO)N2Cc1ccncc1
C[C@H]1CN([C@@H](C)CO)S(=O)(=O)c2ccc(C#CC3CC3)cc2O[C@@H]1CN(C)C(=O)Cc1ccncc1
CCCC#Cc1ccc([C@H]2[C@H](CO)N3CCCCN(S(=O)(=O)Cc4ccccc4)C[C@@H]23)cc1
COc1ccc(CN(C)C[C@H]2Oc3c(NS(=O)(=O)c4ccccc4)cccc3C(=O)N([C@@H](C)CO)C[C@H]2C)cc1
Cc1ccc(S(=O)(=O)N(C)C[C@H]2OCCCC[C@H](C)Oc3ccc(NS(=O)(=O)c4ccccc4)cc3C(=O)N([C@H](C)CO)C[C@H]2C)cc1
C[C@H]1CN([C@@H](C)CO)C(=O)c2cc(NS(=O)(=O)c3ccccc3)ccc2O[C@@H]1CN(C)Cc1ccc(C(=O)Nc2ccccc2N)cc1
COc1ccc(C#Cc2ccc([C@H]3[C@@H](CO)N4C(=O)CN(C(C)=O)C[C@H]34)cc2)cc1
COc1ccccc1-c1ccc2c(c1)O[C@@H](CN(C)S(=O)(=O)c1ccc(F)cc1)[C@@H](C)CN([C@@H](C)CO)S2(=O)=O
C[C@H]1CN([C@@H](C)CO)S(=O)(=O)c2ccc(C3=CCCCC3)cc2O[C@@H]1CN(C)S(=O)(=O)c1ccc(F)cc1
Cc1noc(C)c1S(=O)(=O)Nc1ccc2c(c1)C(=O)N([C@@H](C)CO)C[C@H](C)[C@@H](CN(C)Cc1ccc(C(F)(F)F)cc1)OCCCC[C@@H](C)O2
C[C@@H]1CN([C@H](C)CO)S(=O)(=O)c2ccc(C3=CCCCC3)cc2O[C@H]1CN(C)S(=O)(=O)c1ccc(F)cc1
O=C(Nc1ccccc1F)N1CC(=O)N2[C@H](C1)[C@@H](c1ccc(C#CC3CCCC3)cc1)[C@@H]2CO
CC(C)NC(=O)N1[C@H](CN(C)C(=O)c2ccccc2)[C@@H](c2ccccc2)[C@@H]1CO
CCC(=O)N1CC2(C1)[C@H](c1ccccc1)[C@H](CO)N2Cc1ccccc1OC
CCCNC(=O)N(C)C[C@@H]1Oc2ncc(Br)cc2C(=O)N([C@H](C)CO)C[C@@H]1C
COc1ccc(C#Cc2ccc([C@@H]3[C@@H](CO)N4C(=O)CN(C(=O)c5cccnc5)C[C@@H]34)cc2)cc1
C[C@H](CO)N1C[C@H](C)[C@H](CN(C)S(=O)(=O)c2cccc(F)c2)Oc2ncc(C#CC3CCCCC3)cc2C1=O
CN(C)C(=O)c1ccc(-c2ccc([C@H]3[C@H](CO)N4CCCCN(CCC(F)(F)F)C[C@@H]34)cc2)cc1
C[C@H](CO)N1C[C@H](C)[C@@H](CN(C)Cc2ccncc2)Oc2ncc(C#CCN(C)C)cc2C1=O
COc1ccc(S(=O)(=O)Nc2ccc3c(c2)C(=O)N([C@@H](C)CO)C[C@@H](C)[C@@H](CN(C)S(=O)(=O)c2ccc(Cl)cc2)OCCCC[C@H](C)O3)cc1
C[C@@H]1CN([C@H](C)CO)S(=O)(=O)c2ccc(C#C[C@@H](C)O)cc2O[C@H]1CN(C)Cc1ccc(-c2ccccc2)cc1
C[C@@H]1CN([C@H](C)CO)C(=O)c2cccc(NC(=O)NC3CCCCC3)c2O[C@@H]1CN(C)Cc1ccc(Oc2ccccc2)cc1
C[C@@H]1CN([C@H](C)CO)C(=O)c2cc(NS(=O)(=O)c3ccc(Cl)cc3)ccc2O[C@@H]1CN(C)Cc1ccc(-c2ccccc2)cc1
